Sampled rows, rich in hits. Any-hit rate of the full collection: about 19%.
HT1080NT lethal: qHTS for induction of synthetic lethality in tumor cells producing 2HG: qHTS for the HT-1080-NT fibrosarcoma cell line | 360,000 compounds, 1.6% hits | Potency, µM (series often up to 46.1 µM), for the others: at the highest dose activity, negative = less viability, most hits filed as cytotoxic | AID 686970, 2013 | HT-1080-NT fibrosarcoma viability, CellTiter-Glo ATP luminescence, 48 h;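 note: NT is the 2HG producing partner of a matched IDH1 knockdown line; potency is the fitted concentration of half-maximal effect; 0% = DMSO-treated cells and -100% = media-only wells without cells; nearly all actives have a fitted effect of over 55% in size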
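750 cells/well, RPMI + 5% FBS; 2 h settle, compound pin-transfer, 48 h at 37 degrees C. CellTiter-Glo 10 min RT, luminescence. Normalized to DMSO and media-only wells.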
IL1B secr inh: qHTS for Inhibitors of Inflammasome Signaling: IL-1-beta AlphaLISA Primary Screen | THP-1 LPS/ATP IL-1B secretion, AlphaLISA, 16 h; active compounds read low | 360,000 compounds, 4.7% hits | activity change, % at 57.5 µM; in the data active = activity change below about -50%; inconclusive = mostly about -30% to -49%
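Secreted IL-1B measured by AlphaLISA bead assay after 16 h compound exposure of THP-1 cells; compounds (final up to 57.5 uM) added 1 h before LPS (250 ng/mL) and ATP (1.25 mM) stimulation; lower signal means less secretion.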
TDP1 cell noCPT: qHTS for Inhibitors of human tyrosyl-DNA phosphodiesterase 1 (TDP1): qHTS in cells in absence of CPT; DT40 Tdp1-/- hTDP1 cells, no CPT, ATP luminescence, 48 h; Potency, µM (top dose mostly 46.2 µM), without a hit: at the highest dose activity change, negative = growth inhibition, actives largely listed as inhibitors; 420,000 compounds, 15% hits; AID 686978, 2013; note: potency is the fitted concentration of half-maximal effect; nearly all actives have a fitted effect of over 55% in size
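Chicken DT40 Tdp1-/- cells stably complemented with human TDP1 were seeded at 400 cells/well with DMSO in place of 20 nM camptothecin. After compound pinning, cells grew at least 48 hr at 37 °C; viability read by CellTiter-Glo luminescence.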
DT40 TDP1 CPT: qHTS for Inhibitors of human tyrosyl-DNA phosphodiesterase 1 (TDP1): qHTS in cells in presence of CPT. Potency, µM (titrated, usually from 46.2 µM), for the others: at the top dose activity change, negative = growth inhibition, hits mostly inhibitors. chicken DT40 Tdp1-/-;hTDP1 cells + 20 nM CPT, ATP luminescence, 48 h. 420,000 compounds, 12% hits; note: potency is the fitted concentration of half-maximal effect; nearly all actives have a fitted effect of over 55% in size
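Chicken DT40 Tdp1-/- cells stably complemented with human TDP1 were seeded at 400 cells/well in medium containing 20 nM camptothecin, exposed to pin-transferred compounds, and grown at 37 °C for at least 48 hr. Viability was read as ATP luminescence.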
uPA generation: qHTS for Inhibitors of Cell Surface uPA Generation. cell surface uPA generation assay, qHTS. Potency, µM (titrated, usually from 38.3 µM), for the others: top-dose activity change, negative = inhibition, usual class: inhibitors. 330,000 compounds, 0.31% hits; active = well fitted inhibition curve with a large enough effect; inconclusive = small, poorly fitted or top-dose-only effect; inactive = no such curve, though single readings can be large or run the other way; tested in mouse RAW 264.7 cells; note: potency is the fitted concentration of half-maximal effect; nearly all actives have a fitted effect of over 55% in size
HT1080 IDH1KD tx: qHTS for induction of synthetic lethality in tumor cells producing 2HG: qHTS for the HT-1080-IDH1KD cell line | 360,000 compounds, 2% hits | Potency, µM (series often up to 46.1 µM), for the others: at the highest dose activity, negative = toxicity, usual class: cytotoxic | HT-1080 IDH1 knockdown viability, ATP luminescence, 48 h;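 note: potency is the fitted concentration of half-maximal effect; 0% = DMSO wells and -100% = cell-free medium wells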
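In this qHTS, HT-1080 cells depleted of IDH1 are exposed for 48 h at 37 °C to compound titrations. Toxicity is scored from CellTiter-Glo luminescence, with DMSO as full viability and medium alone as none.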
Starred values were filed as active, the others as inactive; ? = inconclusive; / = not tested or not shown; ! = not confirmed by another sample; [ ] = another dose, or the depositor's remark. Unless noted, calls come from the whole dose curve; as a rule, active = well fitted curve in the direction sought with a large enough effect; inconclusive = small, poorly fitted or top-dose-only effect, or another doubt; inactive = no such curve, though single readings can be large; an effect the other way counts as inactive or inconclusive. Unless noted, % is set by controls: 0 for no effect and ±100 for the full control effect.

SMILES	HT1080NT lethal	IL1B secr inh	TDP1 cell noCPT	DT40 TDP1 CPT	uPA generation	HT1080 IDH1KD tx
CC(C)=CCC/C(C)=C/CNC(=O)C[C@H]1C[C@H](C(=O)N2CCOCC2)[C@@]2(C)c3[nH]c4cc(CCC(=O)N(C)C)ccc4c3CCN2C1=O	-11%	-4	16µM*	23µM*	10µM*	-8%
c1ccc(Cn2c(NCc3ccco3)nc3ccccc32)cc1	3%	-25	18µM*	?	0%	0%
OCC1(CCCc2ccccc2)CCN(C2CCC2)CC1	-7%	-54*	11%	-25%	10%	-13%
Oc1cc(Cc2ccccc2)cnc1CN1CCCCC1	14%	-28	-3%	6%	2%	12%
CCCCCCCCNS(=O)(=O)CCNCCCC	-9%	?	16µM*	?	16%	-1%
CCCCCN(C(=O)CCC(=O)OCCOc1ccccc1)c1c(N)n(CCCC)c(=O)[nH]c1=O	1%	-1	-6%	6%	-3%	-1%
CN(C(=O)c1ccc(Cl)cc1)c1ccc(OCC(=O)Nc2cc(C(=O)O)ccc2Cl)cc1	2%	19	24%	-1%	9%	1%
Cc1ccc([C@H]2C[C@H](O)[C@@H](n3cc(-c4ccc(F)cc4)nn3)CN2Cc2cccs2)cc1	?	1	16µM*	?	/	?
CCOC(=O)c1c(Nc2cccc(C)c2)nnc(-c2ccccc2)c1-c1ccccc1	/	/	16µM*	?	/	/
Cc1ccc(-c2noc(CCC(=O)Nc3cccc(C(=O)NC4CC4)c3)n2)cc1	1%	-1	?	-8%	/	-1%
COc1ccc(CNC(=O)Nc2ccc3c(c2)c(=O)n(C)n3Cc2cccc(C(F)(F)F)c2)cc1	-17%	10	23µM*	?	/	?
CCOc1ccc(NC(=O)c2cc3c(=O)n4cccc(C)c4nc3s2)cc1	/	/	-4%	8%	/	/
CN(C)c1ncc2nc(-c3ccccc3)c(=O)n(-c3ccccc3)c2n1	/	/	9%	6%	/	/
Nn1c(Cc2cccc3ccccc23)nnc1SCc1ccc(Cl)c(Cl)c1	?	-72*	-22%	-13%	-3%	?
COc1ccccc1-c1nc(C#N)c(N2CCN(C(c3ccccc3)c3ccccc3)CC2)o1	8%	1	23µM*	16µM*	6%	0%
CCCSc1nn2c(=O)c3ccccc3nc2s1	-2%	15	-22%	18µM*	-7%	-11%
CCOC(=O)C1CCCN(CC(=O)Nc2c(C(=O)OC)[nH]c3ccc(C)cc23)C1 (configuration not stated)	-5%	59	23µM*	?	0%	-7%
COc1ccc(NC(C)=O)cc1NC(=O)c1ccc(C#N)cc1	1%	-15	-13%	-5%	6%	0%
OC(c1ccc(F)cc1)c1nc(-c2cccc(C(F)(F)F)c2)cs1 (configuration not stated)	?	-14	?	?	/	?
CC(C)CC(=O)NC(c1cccs1)c1ccc2cccnc2c1O (configuration not stated)	?	116	0.58µM*	2.9µM*	-9%	?
CCN(CC)c1ccc(C(=O)O)cc1	2%	18	-19%	11%	-13%	-1%
CCN1CCCc2cc(CN(CCN3CCOCC3)C(=S)Nc3cccc(OC)c3)ccc21	1%	-2	21µM*	?	-7%	-7%
O=C(CCn1cnc2onc(-c3ccc(F)cc3)c2c1=O)Nc1cccc(C(F)(F)F)c1	/	/	16µM*	16µM*	/	/
Cc1[nH]nc2c1C(C(C)c1ccccc1)C(C#N)=C(N)O2 (configuration not stated)	-18%	-86*	?	?	0%	0%
COc1ccc(C(=O)N/C(=C/c2cccs2)c2nc3ccccc3[nH]2)cc1OC	5%	0	?	?	-12%	-2%
SMILES	HT1080NT lethal	IL1B secr inh	TDP1 cell noCPT	DT40 TDP1 CPT	uPA generation	HT1080 IDH1KD tx
CCn1c(-c2ccc(N(C)C)cc2)nc2ccccc21	-2%	-12	3.7µM*	12µM*	-14%	?
COCCN(C)C(=O)c1cnn(-c2nccc(-c3cc(C)sc3C)n2)c1C	/	/	-15%	-2%[9.04 µM]	/	/
O=C(CNC(=O)C1COc2ccccc2O1)Nc1ccc(F)c(F)c1 (configuration not stated)	0%	26	-12%	-34%	4%	0%
O=C(N1CCN(c2ccccc2F)CC1)C12CC3CC(CC(C3)C1)C2	1%	5	?	?	6%	-2%
CCOc1ccc(NC(=O)CN(C)C(=O)c2cc([N+](=O)[O-])ccc2Sc2ccccc2)cc1OCC	-2%	-4	?	?	30%	-9%
O=C(CN1CCCCCCC1)N/N=C/c1ccc([N+](=O)[O-])o1	-14%	-12	?	?	-12%	-29%
CC(C(=O)NC(C)(C)C)N(C(=O)CS(=O)CC(=O)Nc1ccc(F)cc1)C1CCCC1 (configuration not stated)	7%	6	-4%	12%	10%	-4%
Cc1ccc(NC(=O)CSc2n[nH]c(-c3ccncc3)n2)cc1C	-16%	8	-15%	-14%	12%	4%
Oc1ccc(-c2cn3c(n2)SCC3)cc1	-1%	-17	-22%	-18%	-10%	-1%
CC[C@]12c3[nH]c4ccc(Cl)cc4c3CCN1C(=O)[C@@H](CC(=O)NCc1ccc(OC)c(OC)c1)C[C@@H]2C(=O)N1CCN(C(=O)C2CC2)CC1	-3%	-1	16µM*	?	7%	-6%
COCCCNC(=O)c1ccc(N2CCCC2)c(NS(=O)(=O)c2ccc(C)cc2)c1	7%[9.24 µM]	-5	?	-27%	/	?
COC(=O)C1=C(C)NC(C)=C(C(=O)OC)C1C(=O)OCC(=O)N1CCCCC1C (configuration not stated)	-3%	4	3%	1%	0%	-5%
CC1(C)O[C@@H]2C[C@H]3[C@@H]4C[C@H](F)C5=CC(=O)C=C[C@]5(C)[C@@]4(F)[C@@H](O)C[C@]3(C)[C@]2(C(=O)CO)O1	65%	-54*	-10%	?	?	?
O=C(CSc1nnc(-c2cccnc2)s1)Nc1ccnc2ccccc12	-12%	-3	0.52µM*	1.2µM*	-4%	?
CN1CCN(c2ccc([N+](=O)[O-])cc2NC(=O)c2cccs2)CC1	-24%	-24	23µM*	?	?	-22%
